Source: ChEMBL document CHEMBL1157539, “Thousands of chemical starting points for antimalarial lead identification” (Nature, 2010)

Assays:
Assay type in all cases: functional
Plasmodium falciparum [1] = assay: GSK_TCMDC: Inhibition of Plasmodium falciparum 3D7 in whole red blood cells, using parasite LDH activity as an index of growth. Test compounds present at 2uM
Plasmodium falciparum [2] = assay: GSK_TCMDC: Inhibition of Plasmodium falciparum Dd2 in whole red blood cells, using parasite LDH activity as an index of growth. Test compounds present at 2uM
HepG2 = assay: GSK_TCMDC: Percent inhibition of human HepG2 cell line. Test compounds present at 10uM.

Structure (SMILES) | Inhibition (Plasmodium falciparum [1]) | Inhibition (Plasmodium falciparum [2]) | Inhibition (HepG2)
Cc1cccc2nc(-c3ccc(-c4ccc(CN5CCCCC5)cc4)cc3)[nH]c12.O=C(O)C(F)(F)F | 100% | 99% | 27%
Cc1csc2nc(-c3ccccn3)nc(Nc3ccc4ncsc4c3)c12.Cl | 85% | 91% | 0%
CN1CCN(CCCNCc2ccccc2-c2cccc(CNCc3ccc4c(c3)OCO4)c2)CC1.O=C(O)C(F)(F)F | 100% | 7% | 34%
O=C(O)/C=C\C(=O)O.c1cc(CN2CCCCC2)cc(OCCCNc2ccnc3ccccc23)c1 | 100% | 99% | 48%
CCCCN(CCCC)CCCCCCNc1c2ccccc2nc2ccccc12.Cl | 95% | 87% | 49%
CCOc1cc(C)ccc1NC1CCN(CCCCNC(=O)c2ccc(NC(=O)c3ccc(Cl)cc3)cc2)CC1 | 100% | 70% | 17%
COc1ccc2nc(N=C3NC4(c5ccccc5)NC(=Nc5nc6ccc(OC)cc6[nH]5)NC4(c4ccccc4)N3)[nH]c2c1.O=C(O)C(F)(F)F (stereo not given) | 100% | 85% | 0%
CCn1c(SC)nnc1C1CCCN(CC(=O)Nc2nc3ccc(OC)cc3s2)C1 (stereo not given) | 97% | 81% | 0%
O=C(/C=C/c1ccc(Cl)c(Cl)c1)NCCCCCN1CCCC(CNC(=O)/C=C/c2ccccc2)C1 (stereo not given) | 98% | 6% | 37%
Cc1cccc2nc(-c3cccc(-c4cccc(C(=O)NCCN5CCCC5)c4)c3)[nH]c12 | 100% | 75% | 21%
COc1cc(C)nc2ccc(NC(=O)c3cc(C(F)(F)F)cc(C(F)(F)F)c3)cc12.Cl | 100% | 99% | 16%
Nc1ccc2nc(C=Cc3ccccc3)[nH]c2c1 | 92% | 89% | 7%
O=C(O)C(F)(F)F.O=c1[nH]ccc2nc(N[C@@H]3CCNC3)nc(Nc3cc(Cl)cc(Cl)c3)c12 | 100% | 99% | 99%
Nc1ncc(-c2ccc(NC(=O)Nc3cc(C(F)(F)F)ccc3F)cc2)c(N)n1.O=C(O)C(F)(F)F | 99% | 21% | 96%
CCC(C)C#Cc1c(C)nc(N)nc1N (stereo not given) | 96% | 0% | 53%
CC(C)N1CCC(N(Cc2ccc(-c3ccc(Cl)cc3)cc2)C(=O)Cn2c(CCc3cccc(F)c3F)nc(=O)c3ccccc32)CC1.O=C(O)C(O)C(O)C(=O)O | 86% | 70% | 61%
Cn1cncc1C(=O)Nc1cccc(-c2ccc(-c3nc4cc(C(F)(F)F)ccc4[nH]3)cc2)c1 | 97% | 98% | 4%
COc1ccc(C(=O)CCC(=O)N(Cc2ccc(-c3ccc(CNCCc4ccc(S(C)(=O)=O)cc4)cn3)cc2)C2CCN(Cc3ccccc3)CC2)cc1F.O=C(O)C(F)(F)F | 99% | 72% | 20%
COc1ccc2nc3cc(Cl)ccc3c(Nc3ccc(Sc4ccc(Nc5c6ccc(Cl)cc6nc6ccc(OC)cc56)cc4)cc3)c2c1.Cl | 92% | 94% | 1%
CC1(C)NC(N)=NC(=N)N1OCc1ccc(-c2ccccc2)cc1 | 95% | 97% | 64%

Structure (SMILES) | Inhibition (Plasmodium falciparum [1]) | Inhibition (Plasmodium falciparum [2]) | Inhibition (HepG2)
Cl.Fc1ccc2ncc(Cl)c(CCN3CCC(NCc4cc5c(cn4)OCCO5)CC3)c2c1 | 93% | 20% | 24%
COc1ccc2nccc([C@@H](O)CN3CCC(NC(=O)/C=C/c4ccc(Cl)c(C(F)(F)F)c4)CC3)c2c1 | 100% | 89% | 11%
N=c1c2nc(-c3c(F)cccc3Cl)[nH]c(=O)c2[nH]c(=O)n1-c1ccccc1 | 95% | 0% | 52%
NS(=O)(=O)c1ccccc1Nc1nc(Nc2ccc(N3CCOCC3)cc2)nc2c1CCC2.O=CO | 96% | 99% | 21%
CC(=O)Nc1nc(N)c2c(ccc3c2ccn3CC(C)C)n1 | 94% | 78% | 66%
CCOC(=O)NCCSC(C)(C)[C@H](NC(=O)[C@H](Cc1cc2ccccc2s1)[C@H](CC)N(O)C=O)C(=O)Nc1nccs1 | 98% | 98% | 11%
CCc1cccc(NC(=O)/C=C/c2ccc3c(c2)CN(C)CC3)c1 | 94% | 91% | 8%
Cc1cccc2nc(-c3ccc(-c4ccc(CN5CCCCC5)cc4)s3)[nH]c12.O=C(O)C(F)(F)F | 99% | 87% | 16%
COc1ccc(CCOc2c(C)nc(N)nc2N)cc1OC.Cl | 96% | 22% | 66%
COc1cccc(CNC(=O)c2ccnc(-c3ccc(CNCCOc4ccccc4)cc3)c2)c1.O=C(O)C(F)(F)F | 83% | 10% | 23%
FC(F)(F)c1ccc2[nH]c(-c3ccc(-c4ccc(CNCCN5CCNCC5)cc4)cc3)nc2c1.O=C(O)C(F)(F)F | 92% | 74% | 13%
COc1ccc(CN(C)CCCc2ccc(NC(=O)Cc3ccc4nc(-c5ccccc5)ccc4c3)cc2)cc1OC | 98% | 0% | 10%
Fc1ccc2[nH]c(-c3ccc(-c4ccc(CNCCN5CCNCC5)cc4)cc3)nc2c1.O=C(O)C(F)(F)F | 96% | 70% | 94%
c1ccc(Oc2ccc(Nc3ccnc4cc(-c5cccc(CN6CCOCC6)c5)ccc34)cc2)cc1 | 100% | 100% | 14%
CCc1cn2c3c(cc(C(=O)N[C@@H](Cc4ccccc4)[C@H](O)CNC4CCCCC4)cc13)N(CC)S(=O)(=O)CC2.O=CO | 98% | 98% | 8%
COc1ccc(-c2cccc(NC(=O)c3cccc(Cl)c3)c2)cc1CN1CCCC1.O=C(O)C(F)(F)F | 99% | 66% | 45%
Cn1c(N=C2NC3(c4ccccn4)NC(=Nc4nc5ccccc5n4C)NC3(c3ccccn3)N2)nc2ccccc21.O=C(O)C(F)(F)F (stereo not given) | 99% | 44% | 12%
Cc1cccc(Cl)c1Nc1nnc(-c2cccc(C(=O)NC[C@@H]3CC[C@H]4C[C@@H]3C4(C)C)c2)o1 | 85% | 69% | 2%
O=C(Nc1ccc(Cl)cc1)Nc1ccc(OCC(O)CN2CCCCC2)cc1 (stereo not given) | 83% | 13% | 18%
FC(F)(F)c1ccc2[nH]ccc(=NN=Cc3cccc(Cl)c3)c2c1 | 97% | 2% | 0%

Structure (SMILES) | Inhibition (Plasmodium falciparum [1]) | Inhibition (Plasmodium falciparum [2]) | Inhibition (HepG2)
Cc1ccc(-c2nnc(Nc3ccc(OCC(N)=O)cc3)c3ccccc23)cc1S(=O)(=O)NCC1CCCO1 (stereo not given) | 92% | 70% | 0%
Cc1ccc(O)cc1Nc1ccnc2cc(-c3ccc(CN4CCCCC4)o3)ccc12 | 100% | 99% | 16%
Cn1ncc2ccc(Nc3nccc(-c4ccc5c(c4)c(N)nn5C)n3)cc21 | 99% | 96% | 48%
COc1ccc(-c2cccc(NC(=O)c3ccc(Cl)cc3)c2)cc1CN1CCCC1.O=C(O)C(F)(F)F | 97% | 52% | 55%
COc1cc(Nc2nccc(N3CCC(NC(=O)C4COc5ccccc5O4)C3)n2)cc(OC)c1OC (stereo not given) | 90% | 58% | 5%
CCOc1ccc(Nc2ccc3nonc3c2S(=O)(=O)Nc2ccc(OCC)cc2)cc1 | 100% | 93% | 6%
Br.N=C(N)c1ccc(C(=O)Nc2cccc(C(=N)N)c2)cc1 | 88% | 82% | 13%
O=C(Nc1ccc(S(=O)(=O)NCCCN2CCOCC2)cc1)c1cc(-c2ccccc2)[nH]n1 | 82% | 29% | 16%
CN(C)Cc1ccc2cc(NC(=O)c3ccc(-c4ccc(Cl)cc4)cc3)ccc2c1 | 92% | 22% | 21%
c1ccc(-c2cccc(-c3ccccn3)n2)nc1 [TERPYRIDINE] | 98% | 99% | 45%
COc1ccc(N2C(N)=NC(N)=NC2(C)C)cc1OC.Cl | 95% | 0% | 13%
CN1CCN(c2cccc(-c3nnc(-c4cccc(OCC(=O)NCc5ccc(C(F)(F)F)cc5)c4)o3)c2)CC1 | 98% | 86% | 10%
COC(=O)c1cccc(CN(CCC(O)(C(F)(F)F)C(F)(F)F)C(=O)CC2CCCC2)c1 | 98% | 53% | 0%
CC[C@H](N/C(=N\c1cccc(Cl)c1Cl)Nc1ccc(C#N)cc1O)c1ccccc1 | 91% | 71% | 0%
O=C(Nc1ccc(C(F)(F)F)cc1)c1ccc(S(=O)(=O)NC2CCCN(CC3CCCCC3)C2)cc1.O=C(O)C(F)(F)F (stereo not given) | 99% | 0% | 45%
O=C(NCCNc1ccnc(Nc2ccc(F)cc2)n1)Nc1ccc2c(c1)OCO2 | 97% | 3% | 15%
O=C(NCCCNc1ccc2ccccc2n1)c1cc2c(Cl)cc(Cl)cc2[nH]1 | 100% | 100% | 40%
CN1CCN(c2ccnc3ccc(NC(=O)Nc4ccc(Cl)cc4)cc23)CC1 | 100% | 99% | 11%
Cc1cc(N[C@@H](CC(C)C)C(=O)NCc2cccs2)nc(Nc2ccccc2)n1.O=C(O)C(F)(F)F | 100% | 57% | 18%
O=C(NCC1CCC(C(=O)NC2CCCc3ccccc32)CC1)c1ccc(O)c(-c2cccc([N+](=O)[O-])c2)c1 (stereo not given) | 99% | 97% | 2%
